Source: PubChem BioAssay (Tox21)
Records with an inconclusive call do not appear. Calls of active or inactive are those of the source. Calls come from the whole dose curve; as a rule, active = well fitted curve in the direction sought with a large enough effect in the repeat runs; inconclusive = weak or mixed curves; inactive = no such curve, though single readings can be large; an effect the other way counts as inactive or inconclusive.

Key:
[1] = Caspase-3/7 induction in HepG2 cells by small molecules, qHTS assay (AID 1346978); note: nearly all actives have a fitted effect of over 15% in size; note: potency is the fitted concentration of half-maximal effect
In short: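 Wild-type HepG2 cells, 2,000/well, settled 5 hr at 37 C and 5% CO2, then compound-treated for 17 hr; caspase-3/7 activity read by luminescent Caspase-Glo 3/7 after 30 min at room temperature.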

[2] = Caspase-3/7 induction in CHO-K1 cells by small molecules, qHTS cell viability counter screen (AID 1346979); note: nearly all actives have a fitted effect of over 35% in size; note: potency is the fitted concentration of half-maximal effect
In short: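 CellTiter-Fluor viability check, qHTS format: wild-type CHO-K1, 16hr compound treatment, 1hr reagent incubation, fluorescence read.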

[3] = Caspase-3/7 induction in HepG2 cells by small molecules, qHTS cell viability counter screen (AID 1346981); note: nearly all actives have a fitted effect of over 30% in size; note: potency is the fitted concentration of half-maximal effect; for activity change, negative = cytotoxicity: series mostly up to about 92 µM
In short: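 Steps: seed 2,000 HepG2 cells per well; incubate 5 hr at 37 C; pin-add compounds in DMSO; incubate 16 hr; add CellTiter-Fluor; after 1 hr at 37 C and 5% CO2, read fluorescence.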

[4] = molecular target: Nuclear receptor subfamily 1 group I member 2 (Homo sapiens) (UniProt O75469); assay: Human pregnane X receptor (PXR) small molecule agonists, qHTS assay (AID 1346982); note: nearly all actives have a fitted effect of over 35% in size; note: potency is the fitted concentration of half-maximal effect
In short: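 Agonist mode qHTS: PXR-Luc HepG2 cells plated 5 hr before DMSO-dissolved compounds were pinned in, cultured 24 hr at 37 C, 5% CO2; ONE-Glo luminescence readout.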

[5] = molecular target: Cytochrome P450 2C19 (Homo sapiens) (UniProt P33261); assay: Cytochrome P450 Family 2 Subfamily C Member 19 (CYP2C19) small molecule antagonists: luciferase reporter qHTS assay (AID 1671197); note: nearly all actives have a fitted effect of over 65% in size; note: potency is the fitted concentration of half-maximal effect; for activity change, negative = inhibition: series mostly up to about 120 µM
In short: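 Compounds were tested on CYP2C19 activity via proluciferin conversion to luciferin. The 37C, 1 h reaction followed NADPH addition; detection reagent stopped it.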

[6] = molecular target: Cytochrome P450 2C9 (Homo sapiens) (UniProt P11712); assay: Cytochrome P450 Family 2 Subfamily C Member 9 (CYP2C9) small molecule antagonists: luciferase reporter qHTS assay (AID 1671198); note: nearly all actives have a fitted effect of over 50% in size; note: potency is the fitted concentration of half-maximal effect; for activity change, negative = inhibition: series mostly up to about 120 µM
In short: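 P450-Glo proluciferin substrate with CYP2C9 enzyme; 10 min RT preincubation, then NADPH regeneration 1 h at 37C; luciferin detection reagent 20 min RT, luminescence in relative luminescence units.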

[7] = molecular target: Nuclear receptor subfamily 1 group I member 2 (Rattus norvegicus) (UniProt Q9R1A7); assay: Rat pregnane X receptor (rPXR) activation by small molecules, qHTS assay (AID 1346983); conditions: rPXR luciferase reporter cells, One-Glo luminescence, 24 h; max activation: active compounds read high; note: nearly all actives have a fitted effect of over 20% in size
In short: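 Cell-based rPXR activation assay: rPXR cells, 2,000 per well, rested 5hr at 37 C, then exposed to compounds in DMSO for 24 hr at 37 C. Luciferase activity read by One-Glo luminescence after 30 min at room temperature.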

[8] = molecular target: Nuclear receptor subfamily 1 group I member 2 (Homo sapiens) (UniProt O75469); assay: CYP3A4 induction through human pregnane X receptor (PXR) by small molecules, qHTS assay (AID 1346984); note: nearly all actives have a fitted effect of over 40% in size
In short: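 Steps: seed DPX-2 cells, 5 hr at 37C; pin-transfer compounds; 24 hr at 37C; add Luciferin-IPA (3uM final), 3 hr at 37C; add One-Glo, 30 min RT; read luminescence.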

[9] = molecular target: Cytochrome P450 2D6 (Homo sapiens) (UniProt P10635); assay: Cytochrome P450 Family 2 Subfamily D Member 6 (CYP2D6) small molecule antagonists: luciferase reporter qHTS assay (AID 1671196); note: nearly all actives have a fitted effect of over 50% in size; note: potency is the fitted concentration of half-maximal effect; for activity change, negative = inhibition: series mostly up to about 120 µM
In short: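 P450-Glo format: CYP2D6 converts a proluciferin substrate to luciferin in an NADPH-driven reaction lasting 1 h at room temperature. Light output, proportional to CYP2D6 activity, reflects interference by test chemicals.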
% is set by controls: 0 for no effect and ±100 for the full control effect.

Cytochrome P450 2D6 (Homo sapiens), sequence (P10635 whole entry, looked up): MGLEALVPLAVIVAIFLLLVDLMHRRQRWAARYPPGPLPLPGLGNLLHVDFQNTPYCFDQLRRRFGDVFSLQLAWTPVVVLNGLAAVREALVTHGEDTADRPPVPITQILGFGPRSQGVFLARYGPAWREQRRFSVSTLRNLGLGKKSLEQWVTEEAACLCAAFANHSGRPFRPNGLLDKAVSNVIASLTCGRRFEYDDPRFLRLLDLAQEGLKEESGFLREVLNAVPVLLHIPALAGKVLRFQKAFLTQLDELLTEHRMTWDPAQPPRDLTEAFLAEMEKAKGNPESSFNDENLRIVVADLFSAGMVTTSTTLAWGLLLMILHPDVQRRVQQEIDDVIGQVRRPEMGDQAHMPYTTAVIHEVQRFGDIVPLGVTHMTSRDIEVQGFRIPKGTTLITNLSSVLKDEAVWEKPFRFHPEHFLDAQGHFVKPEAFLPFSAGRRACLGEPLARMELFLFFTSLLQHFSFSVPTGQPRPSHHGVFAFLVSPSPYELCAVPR
Nuclear receptor subfamily 1 group I member 2 (Rattus norvegicus), sequence (Q9R1A7 whole entry, looked up): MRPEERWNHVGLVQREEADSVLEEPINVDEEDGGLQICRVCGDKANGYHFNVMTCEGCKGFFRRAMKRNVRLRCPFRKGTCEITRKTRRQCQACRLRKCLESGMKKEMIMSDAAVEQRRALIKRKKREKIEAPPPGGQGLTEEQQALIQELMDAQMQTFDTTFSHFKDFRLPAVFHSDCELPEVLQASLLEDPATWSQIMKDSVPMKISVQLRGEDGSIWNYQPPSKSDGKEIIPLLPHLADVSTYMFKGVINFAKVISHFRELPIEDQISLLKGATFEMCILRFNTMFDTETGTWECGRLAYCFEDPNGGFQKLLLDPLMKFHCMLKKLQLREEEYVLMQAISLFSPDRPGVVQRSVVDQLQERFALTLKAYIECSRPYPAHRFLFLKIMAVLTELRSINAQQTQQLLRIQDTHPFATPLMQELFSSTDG
Cytochrome P450 2C9 (Homo sapiens), sequence (P11712 whole entry, looked up): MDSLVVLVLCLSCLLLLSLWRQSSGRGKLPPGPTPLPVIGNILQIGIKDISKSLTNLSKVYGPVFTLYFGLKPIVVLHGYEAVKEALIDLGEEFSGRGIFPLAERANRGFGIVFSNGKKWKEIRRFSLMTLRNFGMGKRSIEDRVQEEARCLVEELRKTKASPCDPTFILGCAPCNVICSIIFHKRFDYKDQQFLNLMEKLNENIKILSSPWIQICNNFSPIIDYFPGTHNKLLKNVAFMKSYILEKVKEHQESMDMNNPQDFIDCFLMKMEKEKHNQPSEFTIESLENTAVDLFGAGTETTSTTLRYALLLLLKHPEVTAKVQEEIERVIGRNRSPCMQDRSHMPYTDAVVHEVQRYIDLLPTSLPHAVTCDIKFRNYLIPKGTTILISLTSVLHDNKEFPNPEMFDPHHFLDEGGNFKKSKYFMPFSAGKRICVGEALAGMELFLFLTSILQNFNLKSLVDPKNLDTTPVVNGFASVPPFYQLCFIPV
Nuclear receptor subfamily 1 group I member 2 (Homo sapiens), sequence (O75469 whole entry, looked up): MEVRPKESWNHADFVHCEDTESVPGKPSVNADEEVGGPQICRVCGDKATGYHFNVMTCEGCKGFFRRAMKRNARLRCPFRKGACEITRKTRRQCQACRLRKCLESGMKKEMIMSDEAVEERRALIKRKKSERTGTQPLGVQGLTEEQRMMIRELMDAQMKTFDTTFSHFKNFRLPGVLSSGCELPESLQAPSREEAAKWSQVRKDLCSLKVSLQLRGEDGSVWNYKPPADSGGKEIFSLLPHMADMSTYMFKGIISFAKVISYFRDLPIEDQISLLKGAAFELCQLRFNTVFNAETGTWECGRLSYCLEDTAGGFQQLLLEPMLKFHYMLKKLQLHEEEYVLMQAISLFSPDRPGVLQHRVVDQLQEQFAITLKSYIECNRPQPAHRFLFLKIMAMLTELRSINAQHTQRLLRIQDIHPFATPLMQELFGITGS
Cytochrome P450 2C19 (Homo sapiens), sequence (P33261 whole entry, looked up): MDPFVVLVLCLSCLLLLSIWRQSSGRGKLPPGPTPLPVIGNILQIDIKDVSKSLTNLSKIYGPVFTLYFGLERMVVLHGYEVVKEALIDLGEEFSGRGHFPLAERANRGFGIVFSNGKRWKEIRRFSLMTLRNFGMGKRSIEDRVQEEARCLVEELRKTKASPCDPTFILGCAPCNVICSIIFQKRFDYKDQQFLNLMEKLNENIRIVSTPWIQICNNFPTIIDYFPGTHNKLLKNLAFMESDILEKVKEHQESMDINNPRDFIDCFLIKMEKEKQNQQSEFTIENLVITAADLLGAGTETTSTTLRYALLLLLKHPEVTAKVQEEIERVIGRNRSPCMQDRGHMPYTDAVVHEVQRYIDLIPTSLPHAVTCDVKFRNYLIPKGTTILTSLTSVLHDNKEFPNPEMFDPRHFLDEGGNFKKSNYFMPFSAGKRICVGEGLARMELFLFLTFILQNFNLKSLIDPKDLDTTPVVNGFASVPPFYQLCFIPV

NC(=O)c1ccccc1N
inactive: Potency [1] | Potency [2] | Potency [3] | Potency [4] | Potency [6]
active: Potency [5] 35.8 µM

C=C(c1ccc(C(=O)O)cc1)c1cc2c(cc1C)C(C)(C)CCC2(C)C
active: Potency [1] 68.6 µM | Potency [2] 61.1 µM | Potency [6] 27.5 µM
inactive: Potency [4] | max activation [7] -18.2% | Potency [8] | Potency [9] | Potency [5]

O=C(Nc1ccc(Cl)cc1)Nc1ccc(Cl)c(C(F)(F)F)c1
inactive: Potency [1]
active: Potency [2] 11.9 µM | Potency [3] 29.8 µM | Potency [4] 9.44 µM | Potency [5] 17.4 µM | Potency [6] 13.8 µM

Cc1cncc(C)c1
inactive: Potency [1] | Potency [2] | Potency [3] | Potency [4] | Potency [9] | Potency [5] | Potency [6]

COCC(=O)O[C@]1(CCN(C)CCCc2nc3ccccc3[nH]2)CCc2cc(F)ccc2[C@@H]1C(C)C
active: Potency [1] 26.6 µM | Potency [2] 29.8 µM | Potency [3] 29.8 µM | Potency [4] 1.68 µM
inactive: max activation [7] -19.6% | Potency [8] | Potency [6]

CCCCCCCCCCOCC(O)CN (configuration not stated)
active: Potency [1] 29.8 µM | Potency [2] 33.5 µM | Potency [9] 6.92 µM | Potency [5] 6.92 µM | Potency [6] 13.8 µM
inactive: Potency [4] | max activation [7] -17.7%

CSc1c(Cl)c(Cl)c(Cl)c(Cl)c1Cl
inactive: Potency [1] | Potency [2] | Potency [3] | Potency [9] | Potency [5] | Potency [6]
active: Potency [4] 68.2 µM

CCCCCCCC/C=C\CCCCCCCC(=O)N(C)CC(=O)O
inactive: Potency [1] | Potency [3] | Potency [4] | Potency [9] | Potency [5]
active: Potency [2] 68.6 µM | Potency [6] 44.8 µM

ClC/C=C\CCl
inactive: Potency [1] | Potency [2] | Potency [3] | Potency [6]
active: Potency [5] 33.1 µM

O=C(O)CC(=O)O
active: Potency [9] 71.2 µM
inactive: Potency [1] | Potency [2] | Potency [3] | Potency [4] | Potency [5] | Potency [6]

CCCCN(CCCC)CCC(O)c1cc2c(Cl)cc(Cl)cc2c2cc(C(F)(F)F)ccc12 (configuration not stated)
inactive: Potency [1] | Potency [3] | max activation [7] -2.62% | Potency [8] | Potency [5] | Potency [6]
active: Potency [2] 26.6 µM | Potency [4] 21.1 µM | Potency [9] 1.55 µM

C=CC(=O)OCCOCC(CC)(COCCOC(=O)C=C)COCCOC(=O)C=C
inactive: Potency [1]
active: Potency [2] 8.02 µM | Potency [3] 63.7 µM | Potency [4] 28.4 µM | Potency [5] 23.4 µM | Potency [6] 26.3 µM

CNC(=S)NN
inactive: Potency [3]
active: Potency [1] 61.1 µM | Potency [2] 19.3 µM | Potency [6] 39.9 µM

CC(C)(C)CC(C)(C)c1ccccc1O
inactive: Potency [5]
active: Potency [1] 48.8 µM | Potency [2] 61.4 µM | Potency [3] 61.4 µM | Potency [4] 21.8 µM | Potency [6] 17.9 µM

CCCCCCCCCCCCN(CCO)CCO
active: Potency [1] 30.5 µM | Potency [2] 43.1 µM | Potency [3] 68.3 µM | Potency [4] 15.3 µM | Potency [9] 11.2 µM | Potency [5] 25.1 µM | Potency [6] 63 µM

Cc1cn[nH]c1
inactive: Potency [1] | Potency [2] | Potency [3]

CCCOc1sc(C(=O)N2CCC(c3cc(CN)ccc3F)CC2)c(C)c1Br
active: Potency [1] 44.5 µM | Potency [2] 22.3 µM | Potency [3] 49.9 µM | Potency [9] 18.3 µM | Potency [5] 3.66 µM | Potency [6] 1.63 µM
inactive: Potency [4]

CCN(CC)CCOc1ccc(C(O)(Cc2ccc(Cl)cc2)c2ccc(C)cc2)cc1 (configuration not stated)
inactive: max activation [7] -4.47% | Potency [9]
active: Potency [1] 33.5 µM | Potency [2] 26.6 µM | Potency [4] 9.44 µM | Potency [5] 38.9 µM | Potency [6] 38.9 µM

C=C1C(C)(C)[C@@]2(Cl)C(Cl)[C@]1(Cl)C(Cl)(Cl)C2(Cl)Cl (some centres not stated)
inactive: Potency [1]
active: Potency [2] 60 µM | Potency [4] 10.7 µM | Potency [9] 31.1 µM | Potency [5] 1.96 µM | Potency [6] 13.9 µM

NC(=O)c1nc(-c2cccc(-c3cc(F)ccc3OCC(F)(F)C(F)(F)F)c2)n[nH]1
inactive: Potency [1]
active: Potency [2] 54.5 µM | Potency [3] 61.1 µM | Potency [4] 61.1 µM | Potency [9] 79.6 µM | Potency [5] 28.3 µM | Potency [6] 28.3 µM

CCN1CCN(c2cc(-c3ccc(F)cc3)c3c(n2)CCCCCC3)CC1
active: Potency [9] 6.74 µM
inactive: caspase activation [1] 0.316% [at 19 µM] | activity change, negative = cytotoxicity [2] 0.368% [at 19 µM] | activity change, negative = cytotoxicity [3] -1.31% [at 19 µM] | activation [4] -23.7% [at 19 µM] | activity change, negative = inhibition [5] -2.56% [at 23.6 µM] | activity change, negative = inhibition [6] -5.46% [at 23.6 µM]

CC(C)=CCCC(C)O (configuration not stated)
inactive: Potency [1] | Potency [2] | Potency [3] | Potency [4] | Potency [9] | Potency [5] | Potency [6]

CCCC(=O)OCC(COC(=O)CCC)OC(=O)CCC
active: Potency [5] 20 µM | Potency [6] 5.64 µM
inactive: Potency [1] | Potency [2] | Potency [3] | Potency [4] | Potency [9]

C=CC(=O)OCCN(CC)CC
inactive: Potency [1] | Potency [2] | Potency [3] | Potency [4] | Potency [9] | Potency [5] | Potency [6]
